The results in this text go back to ChEMBL document CHEMBL3988442, “University of Dundee, Small-Polar-MMV Screening Library” (2021).

Set-up in all cases: scale not given: direction of the effect not stated beside the values
The target in assay [1] is Protein translocase subunit SecA (Escherichia coli (strain K12)) (UniProt P10408). Kind of assay: Assay to Identify E. coli SecA ATPase Inhibitors. It is filed as functional. To be noted: 30 µM.
Assay [2] has as its target T1, Ubiquitin-activating enzyme e1, putative (Leishmania donovani (strain BPK282A1)) (UniProt E9BSI1).
T1 sequence (whole entry): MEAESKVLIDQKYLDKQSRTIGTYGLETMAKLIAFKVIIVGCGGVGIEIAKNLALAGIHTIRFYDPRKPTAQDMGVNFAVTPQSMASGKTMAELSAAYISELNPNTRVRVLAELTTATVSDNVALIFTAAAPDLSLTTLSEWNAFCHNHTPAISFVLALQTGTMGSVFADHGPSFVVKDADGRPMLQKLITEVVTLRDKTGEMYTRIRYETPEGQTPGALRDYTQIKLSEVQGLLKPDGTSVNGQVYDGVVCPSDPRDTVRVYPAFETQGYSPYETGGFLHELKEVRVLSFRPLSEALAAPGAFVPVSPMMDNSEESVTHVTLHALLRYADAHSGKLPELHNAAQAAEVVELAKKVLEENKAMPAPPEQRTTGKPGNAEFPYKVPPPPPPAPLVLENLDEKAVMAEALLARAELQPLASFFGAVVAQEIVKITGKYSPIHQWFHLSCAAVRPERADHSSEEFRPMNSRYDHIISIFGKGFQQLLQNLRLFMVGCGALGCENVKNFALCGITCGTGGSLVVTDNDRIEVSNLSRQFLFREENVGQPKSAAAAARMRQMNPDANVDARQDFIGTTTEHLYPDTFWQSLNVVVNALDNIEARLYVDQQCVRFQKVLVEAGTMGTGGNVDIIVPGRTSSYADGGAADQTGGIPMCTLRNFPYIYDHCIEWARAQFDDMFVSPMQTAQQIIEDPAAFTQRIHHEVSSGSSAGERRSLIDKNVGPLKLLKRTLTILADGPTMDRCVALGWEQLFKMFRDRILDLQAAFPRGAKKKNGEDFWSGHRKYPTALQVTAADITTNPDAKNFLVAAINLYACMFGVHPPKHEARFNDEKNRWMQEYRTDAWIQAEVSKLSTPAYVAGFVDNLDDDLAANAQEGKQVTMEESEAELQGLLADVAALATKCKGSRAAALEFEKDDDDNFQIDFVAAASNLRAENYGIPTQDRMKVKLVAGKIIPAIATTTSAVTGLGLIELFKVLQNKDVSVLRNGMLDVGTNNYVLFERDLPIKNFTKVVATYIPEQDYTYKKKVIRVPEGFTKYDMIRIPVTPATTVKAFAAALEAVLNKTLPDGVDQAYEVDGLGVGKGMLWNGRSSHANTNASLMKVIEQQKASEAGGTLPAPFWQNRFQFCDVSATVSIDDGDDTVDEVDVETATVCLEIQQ
Kind of assay: Leishmania donovani Ubiquitin Activating Enzyme (LdE1). The conditions noted are these: 30 µM. Format: functional.

The target of assay [3] is T2, Aspartate--tRNA(Asp/Asn) ligase (Mycobacterium tuberculosis (strain ATCC 25618 / H37Rv)) (UniProt P9WFW3). Further: in the data most compounds retested in dose-response had high values.
T2 sequence (whole entry): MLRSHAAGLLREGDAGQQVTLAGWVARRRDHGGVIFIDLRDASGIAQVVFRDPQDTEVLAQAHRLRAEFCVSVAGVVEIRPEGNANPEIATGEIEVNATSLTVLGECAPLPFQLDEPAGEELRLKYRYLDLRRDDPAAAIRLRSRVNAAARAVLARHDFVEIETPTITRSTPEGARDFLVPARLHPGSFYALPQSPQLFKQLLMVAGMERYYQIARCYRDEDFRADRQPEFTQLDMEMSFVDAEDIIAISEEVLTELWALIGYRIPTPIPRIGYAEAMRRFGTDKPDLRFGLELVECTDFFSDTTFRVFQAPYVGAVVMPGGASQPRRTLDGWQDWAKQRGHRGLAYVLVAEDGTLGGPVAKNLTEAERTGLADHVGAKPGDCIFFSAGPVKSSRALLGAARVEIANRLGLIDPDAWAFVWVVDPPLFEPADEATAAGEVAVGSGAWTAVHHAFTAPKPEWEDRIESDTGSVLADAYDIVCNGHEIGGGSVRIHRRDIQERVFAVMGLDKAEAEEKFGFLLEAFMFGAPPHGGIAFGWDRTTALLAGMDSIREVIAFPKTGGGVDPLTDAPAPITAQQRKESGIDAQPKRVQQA
Kind of assay: Assay for Asp RNA synthetase-1 from Mycobacterium tuberculosis. To be noted: 30 µM. Format: functional.

For assay [4], the target named is AMP-activated protein kinase, AMPK (Homo sapiens) (UniProt P54646+O43741+P54619+Q9UGJ0+Q9Y478+Q13131+Q9UGI9). Kind of assay: AMP-dependent Kinase enzyme assay. An in vitro enzyme assay that detects ADP turnover that is directly proportional to AMPK activity. This uses naive AMPK that is activated during the assay with MK-8722. Format: functional. To be noted: 30 µM.

Assay [5] deals with Sialic acid-binding Ig-like lectin 9 (Homo sapiens) (UniProt Q9Y336). Kind of assay: Hs-Siglec9 ALPHAscreen SOP 20170721. To be noted: 10 µM. Background: In Alpha technology, singlet oxygen from a donor bead excites a nearby acceptor bead.
The next assay deals with Trypanosoma cruzi. Kind of assay: Trypanosoma cruzi phosphomannomutase and mannose-1-phosphate guanylyltransferase assay. To be noted: 10 µM. It is filed as functional.
The target in assay [6] is T3, Arginase-2, mitochondrial (Homo sapiens) (UniProt P78540).
T3 sequence (whole entry): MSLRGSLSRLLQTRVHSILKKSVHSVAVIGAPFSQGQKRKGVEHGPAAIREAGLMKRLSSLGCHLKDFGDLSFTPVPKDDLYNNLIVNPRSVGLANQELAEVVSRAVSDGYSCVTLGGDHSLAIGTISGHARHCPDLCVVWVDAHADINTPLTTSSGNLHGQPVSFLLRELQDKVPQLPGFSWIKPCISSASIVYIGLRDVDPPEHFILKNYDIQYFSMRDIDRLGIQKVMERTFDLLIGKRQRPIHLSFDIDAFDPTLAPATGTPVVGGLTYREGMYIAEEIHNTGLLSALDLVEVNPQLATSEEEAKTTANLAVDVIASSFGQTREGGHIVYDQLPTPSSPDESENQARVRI
Kind of assay: in vitro enzyme assay to detect the production of urea directly proportional to the activity of Arginase II. Further: in the data most compounds retested in dose-response had high values. Format: functional. To be noted: 33.3 µM.

The target of assay [7] is T4, Proteasome subunit beta (Trypanosoma cruzi) (UniProt O96673).
T4 sequence (whole entry): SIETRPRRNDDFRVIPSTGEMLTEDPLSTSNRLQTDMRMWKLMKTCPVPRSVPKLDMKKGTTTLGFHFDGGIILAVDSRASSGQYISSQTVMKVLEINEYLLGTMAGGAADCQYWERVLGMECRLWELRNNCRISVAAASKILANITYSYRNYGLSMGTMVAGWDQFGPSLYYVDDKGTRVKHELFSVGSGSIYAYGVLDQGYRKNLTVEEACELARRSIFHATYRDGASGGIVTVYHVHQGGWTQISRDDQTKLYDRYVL
Kind of assay: Trypanosoma cruzi proteasome chymotrypsin-like activity (TcProtChymo) assay. Further: in the data most compounds retested in dose-response had high values. To be noted: 9.37 µM. Format: functional.

The species named for the next assay is Homo sapiens. Kind of assay: To identify inhibition of the IFN signalling (Jak-Stat) pathway via expression of an eGFP reporter gene under the control of an IFN-stimulated response element (ISRE) containing MxA promoter. It is filed as functional. To be noted: 30 µM. Background: A reporter such as luciferase makes a cellular process visible.
The target of assay [8] is Shiga toxin 2 (Escherichia coli O157:H7) (UniProt P09385+P09386). Kind of assay: E. coli 0.157:H7 Shiga Toxin SOP - stx2 screening assay. It is filed as functional. To be noted: 30 µM.
The target in assay [9] is T5, Tyrosyl-tRNA synthetase, putative (Trypanosoma cruzi (strain CL Brener)) (UniProt Q4DSP6).
T5 sequence (whole entry): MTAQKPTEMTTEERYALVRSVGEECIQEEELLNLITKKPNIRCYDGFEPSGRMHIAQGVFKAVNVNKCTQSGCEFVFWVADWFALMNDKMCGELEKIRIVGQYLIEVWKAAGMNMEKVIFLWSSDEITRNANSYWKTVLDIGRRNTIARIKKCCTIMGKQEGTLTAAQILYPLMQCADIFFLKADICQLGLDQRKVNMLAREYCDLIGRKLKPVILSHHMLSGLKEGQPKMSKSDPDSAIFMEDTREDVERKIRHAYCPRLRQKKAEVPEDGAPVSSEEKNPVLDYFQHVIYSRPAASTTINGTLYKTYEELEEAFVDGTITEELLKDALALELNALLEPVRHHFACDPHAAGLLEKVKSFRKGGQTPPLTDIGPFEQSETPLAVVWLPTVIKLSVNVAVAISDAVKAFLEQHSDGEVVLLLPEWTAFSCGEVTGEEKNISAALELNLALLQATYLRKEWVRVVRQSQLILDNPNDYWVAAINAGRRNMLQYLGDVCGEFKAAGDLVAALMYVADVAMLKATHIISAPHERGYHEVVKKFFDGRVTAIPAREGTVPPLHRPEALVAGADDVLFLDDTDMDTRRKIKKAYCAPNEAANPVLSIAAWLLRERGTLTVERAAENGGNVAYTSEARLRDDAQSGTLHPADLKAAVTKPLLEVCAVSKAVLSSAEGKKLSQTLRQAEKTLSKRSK
Kind of assay: Trypanosoma cruzi tyrosyl tRNA synthetase (TcYRS) _High Tyrosine SOP. Further: in the data most compounds retested in dose-response had high values. Format: functional. To be noted: 30 µM.

The target in assay [10] is T5, Tyrosyl-tRNA synthetase, putative (Trypanosoma cruzi (strain CL Brener)). Kind of assay: Trypanosoma cruzi tyrosyl tRNA synthetase (TcYRS) SOP. Format: functional. To be noted: 30 µM.
Assay [11] has as its target Chromo domain-containing protein 1 (Saccharomyces cerevisiae (strain ATCC 204508 / S288c) (Baker's yeast)) (UniProt P32657). Kind of assay: ScCHD-1 Enzyme Inhibition Assay. Further: in the data most compounds retested in dose-response had high values. Format: functional. The conditions noted are these: 30 µM.

The structures appear in SMILES notation. For some assays here: Potency and affinity values are given separately.

Chain of Sialic acid-binding Ig-like lectin 9 (Homo sapiens) (Q9Y336 whole entry): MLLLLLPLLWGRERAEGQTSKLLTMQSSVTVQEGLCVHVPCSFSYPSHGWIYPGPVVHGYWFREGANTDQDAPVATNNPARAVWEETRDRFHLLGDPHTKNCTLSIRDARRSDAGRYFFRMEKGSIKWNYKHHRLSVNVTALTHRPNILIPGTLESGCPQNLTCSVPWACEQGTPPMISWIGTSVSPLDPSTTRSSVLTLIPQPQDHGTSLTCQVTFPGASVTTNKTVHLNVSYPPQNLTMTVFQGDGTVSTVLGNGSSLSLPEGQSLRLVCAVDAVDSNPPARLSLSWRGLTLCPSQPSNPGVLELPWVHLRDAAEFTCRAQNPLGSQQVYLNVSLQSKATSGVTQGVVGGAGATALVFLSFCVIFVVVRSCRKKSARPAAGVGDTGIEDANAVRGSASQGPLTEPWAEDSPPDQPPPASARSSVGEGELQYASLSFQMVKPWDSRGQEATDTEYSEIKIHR
Chain of Protein translocase subunit SecA (Escherichia coli (strain K12)) (P10408 whole entry): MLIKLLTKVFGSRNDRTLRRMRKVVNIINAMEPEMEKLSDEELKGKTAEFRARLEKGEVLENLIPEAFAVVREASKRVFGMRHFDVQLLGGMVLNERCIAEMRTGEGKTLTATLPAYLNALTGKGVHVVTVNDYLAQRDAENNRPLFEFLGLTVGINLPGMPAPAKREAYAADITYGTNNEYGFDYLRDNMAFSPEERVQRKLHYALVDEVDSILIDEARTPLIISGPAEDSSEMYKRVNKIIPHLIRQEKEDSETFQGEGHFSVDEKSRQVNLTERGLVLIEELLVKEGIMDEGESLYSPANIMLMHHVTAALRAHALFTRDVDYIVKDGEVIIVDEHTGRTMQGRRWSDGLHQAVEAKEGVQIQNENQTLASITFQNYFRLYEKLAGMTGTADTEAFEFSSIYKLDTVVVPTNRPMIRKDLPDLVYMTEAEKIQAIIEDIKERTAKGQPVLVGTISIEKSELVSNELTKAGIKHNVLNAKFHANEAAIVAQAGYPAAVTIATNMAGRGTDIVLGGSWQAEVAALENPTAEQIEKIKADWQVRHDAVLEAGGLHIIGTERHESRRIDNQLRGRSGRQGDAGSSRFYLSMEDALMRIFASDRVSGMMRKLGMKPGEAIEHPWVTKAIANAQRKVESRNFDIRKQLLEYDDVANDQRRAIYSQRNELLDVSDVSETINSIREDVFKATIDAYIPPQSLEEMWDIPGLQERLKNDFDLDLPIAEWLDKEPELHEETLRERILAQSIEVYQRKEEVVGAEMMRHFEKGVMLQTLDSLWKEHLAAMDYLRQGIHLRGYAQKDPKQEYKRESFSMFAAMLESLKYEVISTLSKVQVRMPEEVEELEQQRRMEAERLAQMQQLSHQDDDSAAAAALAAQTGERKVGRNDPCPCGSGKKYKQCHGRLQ
Chain of Chromo domain-containing protein 1 (Saccharomyces cerevisiae (strain ATCC 204508 / S288c) (Baker's yeast)) (P32657 whole entry, the tested form may be a part): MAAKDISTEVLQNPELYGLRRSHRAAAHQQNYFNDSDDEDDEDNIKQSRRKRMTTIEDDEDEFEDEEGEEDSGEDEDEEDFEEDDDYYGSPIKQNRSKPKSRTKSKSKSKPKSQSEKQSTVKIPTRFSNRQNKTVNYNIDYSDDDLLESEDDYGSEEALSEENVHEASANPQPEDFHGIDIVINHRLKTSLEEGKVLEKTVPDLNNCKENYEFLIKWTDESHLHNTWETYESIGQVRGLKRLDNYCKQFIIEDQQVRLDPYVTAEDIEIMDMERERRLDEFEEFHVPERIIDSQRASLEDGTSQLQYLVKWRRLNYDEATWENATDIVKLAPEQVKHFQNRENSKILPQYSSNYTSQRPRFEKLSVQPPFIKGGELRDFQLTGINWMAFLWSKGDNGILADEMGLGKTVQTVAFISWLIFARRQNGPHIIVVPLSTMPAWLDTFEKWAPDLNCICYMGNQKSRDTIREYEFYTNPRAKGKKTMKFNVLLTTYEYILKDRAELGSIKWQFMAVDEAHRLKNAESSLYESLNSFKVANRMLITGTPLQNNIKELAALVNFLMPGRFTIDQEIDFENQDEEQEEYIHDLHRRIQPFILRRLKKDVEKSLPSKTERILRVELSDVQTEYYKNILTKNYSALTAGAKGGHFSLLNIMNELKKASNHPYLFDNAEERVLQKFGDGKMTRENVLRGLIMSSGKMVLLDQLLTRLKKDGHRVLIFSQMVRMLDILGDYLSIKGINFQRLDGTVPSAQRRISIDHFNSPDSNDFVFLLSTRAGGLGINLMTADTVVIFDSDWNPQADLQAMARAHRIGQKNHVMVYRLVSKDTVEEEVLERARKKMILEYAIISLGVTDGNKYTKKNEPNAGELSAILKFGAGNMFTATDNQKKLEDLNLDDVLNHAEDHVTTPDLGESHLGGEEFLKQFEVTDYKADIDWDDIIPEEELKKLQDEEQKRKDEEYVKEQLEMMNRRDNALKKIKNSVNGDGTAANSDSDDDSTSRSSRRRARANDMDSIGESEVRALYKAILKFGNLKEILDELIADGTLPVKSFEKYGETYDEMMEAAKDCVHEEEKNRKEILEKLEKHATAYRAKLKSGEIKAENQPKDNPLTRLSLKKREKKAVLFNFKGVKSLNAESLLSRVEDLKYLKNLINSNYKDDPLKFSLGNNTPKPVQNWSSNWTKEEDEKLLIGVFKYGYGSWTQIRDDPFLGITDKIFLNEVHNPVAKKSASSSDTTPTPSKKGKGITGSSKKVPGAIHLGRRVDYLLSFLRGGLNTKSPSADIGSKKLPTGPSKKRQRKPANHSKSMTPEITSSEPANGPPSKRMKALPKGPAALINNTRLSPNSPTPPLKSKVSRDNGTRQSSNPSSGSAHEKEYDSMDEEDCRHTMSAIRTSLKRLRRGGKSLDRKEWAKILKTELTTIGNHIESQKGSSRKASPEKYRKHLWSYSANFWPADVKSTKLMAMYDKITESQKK

Take `CCOCC(O)CN1CCN(C(=O)Cc2ccc3c(c2)CCO3)CC1` (stereo not given): the Percent Effect was 1.74% in assay [1]; 10.5% in [2]; 0.3% in [3]; 2.16% in assay [4]; 5% in assay [5]; -3.76% with Trypanosoma cruzi. The Percent Effect in [6] was determined as 6.51%; in assay [7], 21.4%; in the assay listed under Homo sapiens it was 19.4%; in assay [8], 30.7%; in assay [9], 3.43%; in assay [10], 12.2%. Also, the Percent Effect in assay [11] was -2.97%.

`CCN1CCC2(CC1)CC(Nc1ncccn1)CO2` (stereo not given): the Percent Effect in assay [1] was -4.33%; in assay [2] it was 2.7%; in [3], -1.65%; in assay [4] it was -2.57%; in assay [5] it was 1.3%; in the assay on Trypanosoma cruzi, 4.49%. Besides, the Percent Effect in assay [6] was 35.8%; in assay [7], 6.34%; in the assay filed under Homo sapiens, 8.12%; in assay [8], 11.5%; in assay [9], 6.93%; in assay [10], 13.4%. The Percent Effect in [11] is -1.38%.

For `COc1c(Br)cc(Br)cc1CNC(C)Cn1cccn1` (stereo not given), the Percent Effect was -4.9% in [1]; 23.4% in assay [2]; 2.09% in [3]; 5.26% in [4]; -2.65% in assay [5]; -10.9% in the assay on Trypanosoma cruzi. Moreover, the Percent Effect in assay [6] was -3.56%; in assay [7] it was 1.01%; in the assay listed under Homo sapiens it was 35.9%; in assay [8], 15.4%; in [9], 4.85%; in assay [10] it was 9.76%. Also, the Percent Effect in [11] was -8.37%.

Turning to `O=C(CC1CC1)N[C@@H]1CN(Cc2ccncc2)C[C@@H]2CCCO[C@@H]21`, the Percent Effect is 0.104% in assay [1]; 5.33% in assay [2]; -1.92% in [3]; -0.724% in [4]; -5.17% in assay [5]; 2.12% in the assay on Trypanosoma cruzi. The Percent Effect in [6] was -47.1%; in assay [7] it was 8.38%; in the assay filed under Homo sapiens it was -8.9%; in assay [8], -6.38%; in [9] it was 5.21%; in assay [10] it was 7.5%. Also, the Percent Effect in [11] is -4.5%.

As for `O=C(Nc1cccnc1)[C@H]1CN(Cc2nccs2)C[C@H]2OCC[C@@H]12`, the Percent Effect is -4.22% in [1]; 2.67% in assay [2]; -1.01% in [3]; 6.75% in assay [4]; -6.59% in [5]; -0.591% in the assay on Trypanosoma cruzi. For the same compound, the Percent Effect was -0.233% in [6]; 3.61% in [7]; 15% in the assay filed under Homo sapiens; -17.1% in [8]; -2.13% in assay [9]; -6.41% in [10]. The Percent Effect in [11] came out at 2.83%.
